Experimental data as given in PubChem BioAssay (NCATS).
Results filed as inconclusive are left out. The source made the active and inactive calls. Calls follow the shape of the dose curve; as a rule, active = well fitted inhibition curve with a large enough effect; inconclusive = small, poorly fitted or top-dose-only effect; inactive = flat fitted curve, though single readings scatter. Where a SMILES comes first, the peptide text is derived from it. The star is where a group is joined. Hexanoyl = CCCCCC(=O)*

Assay: P-glycoprotein substrates identified in KB-8-5-11 adenocarcinoma cell line, qHTS therapeutic library screen (AID 1346987); also: % is scaled to controls: 0 for no effect and ±100 for the full control effect; nearly all actives have a fitted effect of over 65% in size
Conditions: KB-8-5-11 (P-gp overexpressing) viability, CellTiter-Glo, 72 h; series mostly up to 44.5 µM; activity change, negative = cytotoxicity: at the top concentration
How it was run: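 P-gp-mediated resistance screen: KB-8-5-11 cells treated 72 h with compounds in dose-response. CellTiter-Glo viability.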

**Q.** With C=C(C)[C@H]1CC[C@]2(C(=O)O)CC[C@]3(C)C(CCC4[C@@]5(C)CCC(=O)C(C)(C)C5CC[C@]43C)C12 (some centres not stated) as the compound, how does the “activity change, negative = cytotoxicity” value read?
**A.** -27.5% [at 17.3 µM] (inactive)

**Q.** Which “activity change, negative = cytotoxicity” value does the source give for C=CC(C)(O)CC/C=C(\C)COC1O[C@H](CO)[C@@H](O)[C@H](O)[C@H]1O (some centres not stated) here?
**A.** -4.9% (inactive)

**Q.** Which activity change, negative = cytotoxicity does the source give for COc1cc2c(c(OC)c1O)C(c1ccc(O)cc1)C1C(=O)OC3C(COC(=O)C1=C2)OC(CO)(OC1OC(COC(=O)/C=C/c2ccc(OC4OC(C)C(O)C(O)C4O)cc2)C(O)C(O)C1O)C3O (configuration not stated) here?
**A.** 2.8% [at 9.29 µM] (inactive)

**Q.** Which “activity change, negative = cytotoxicity” value does the source give for C/C=C(\C)C1C(C)=CC2CCC(OS(=O)(=O)O)C(C)C2C1/C=C/C=C/C(=O)O (configuration not stated) here?
**A.** 6.83% [at 17.3 µM] (inactive)

**Q.** Which “activity change, negative = cytotoxicity” value does the source give for CC1=C2C3OC(=O)C(C)C3(O)CCC2(C)CCC1 (configuration not stated) here?
**A.** 7.82% (inactive)

**Q.** For COC(=O)[C@]1(C)CCC[C@@]2(C)C(=O)CC[C@H]3C(=O)C=C(CC[C@@H]21)C3O (some centres not stated), which “activity change, negative = cytotoxicity” value is on record?
**A.** 9.87% (inactive)

**Q.** Which “activity change, negative = cytotoxicity” value does the source give for C/C1=C\CC(C)(C)/C=C/C/C(C(=O)O)=C/CC1 here?
**A.** -18.5% (inactive)

**Q.** With CC1(C)C[C@H]2C=C(C=O)[C@]3(C(=O)O)C[C@]3(C)[C@H]2C1 as the compound, how does the “activity change, negative = cytotoxicity” value read?
**A.** -7.92% (inactive)

**Q.** Which “activity change, negative = cytotoxicity” value does the source give for Cc1sc(C)c(C(=O)NC2(c3ccc(C(=O)O)cc3)CC2)c1Cc1ccc(C(F)(F)F)cc1 here?
**A.** -2.04% (inactive)

Assay: Confirmatory screen GU Rhodamine qHTS for Zika virus inhibitors qHTS (AID 1347157); also: nearly all actives have a fitted effect of over 70% in size; also: potency is read from the fitted curve at half-maximal effect;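 as to activity change, negative = inhibition: plate controls were no-inhibitor wells for no effect and no-enzyme wells for full effect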
Conditions: purified enzyme assay, Rhodamine110 substrate fluorescence, 15 min; series mostly up to 114 µM; activity change, negative = inhibition: at the top concentration
How it was run: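 Percent inhibition came from the 15-min rise in Rhodamine110 fluorescence (1.5 microM substrate, ~15% conversion), normalized to no-inhibitor and no-enzyme wells and Hill-fitted. Unlinked protease, 25 nM, pH 8.0 Tris buffer; compounds up to 114 microM, 15-min preincubation.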

**Q.** With CC1(C)CC[C@]2(C(=O)O)CC[C@]3(C)C(=CCC4[C@@]5(C)CC[C@H](O[C@@H]6O[C@H](C(=O)O)[C@@H](O)[C@H](O)[C@H]6O)C(C)(C)C5CC[C@]43C)C2C1 (some centres not stated) as the compound, how does the Potency read?
**A.** 5.84 µM (active)

**Q.** Which Potency does the source give for CCC(C)/C=C(C)/C=C/C1=CC2=CC(=O)C(C)(O)C(OC(C)=O)C2CO1 (configuration not stated) here?
**A.** 30.6 µM (active)

**Q.** Which Potency does the source give for O=C(O)CC/C=C\C[C@H]1CO[C@@H](c2ccccc2Cl)O[C@H]1c1ccccc1O here?
**A.** 31.2 µM (active)

**Q.** Which Potency does the source give for O=C(/C=C/c1ccccc1)OC[C@H]1O[C@@H](OC(=O)c2cc(O)c(O)c(O)c2)[C@H](O)[C@@H](O)[C@@H]1O here?
**A.** 2.15 µM (active)

**Q.** With CSCC[C@H](NC(=O)[C@H](CO)NC(=O)[C@H](CCC(=O)O)NC(C)=O)C(=O)N[C@H](C=O)CC(=O)O (Ac-ESMD-aldehyde) as the compound, how does the activity change, negative = inhibition read?
**A.** 8.12% [at 22 µM] (inactive)

**Q.** For CCCCCC(=O)N1CCC[C@H]1C(=O)N[C@@H](Cc1ccc(O)cc1)C(=O)OC (Hexanoyl-Pro-Tyr-OMe), which “activity change, negative = inhibition” value is on record?
**A.** 0.54% (inactive)

**Q.** Which Potency does the source give for C=CC1(C)C=C2CC[C@H]3[C@@](C)(C(=O)O)CCC[C@]3(C)C2CC1 (some centres not stated) here?
**A.** 15.3 µM (active)

**Q.** Which Potency does the source give for COc1cc2c(c(OC)c1O)C(c1ccc(O)cc1)C1C(=O)OC3C(COC(=O)C1=C2)OC(CO)(OC1OC(COC(=O)/C=C/c2ccc(OC4OC(C)C(O)C(O)C4O)cc2)C(O)C(O)C1O)C3O (configuration not stated) here?
**A.** 7.44 µM (active)
